# D2 ag-1 = Beta-Arrestin HTS for Positive Allosteric Modulators of the Human D2 Dopamine Receptor: Agonists; 0.084% of 360,000 active; activation, % (test concentration not listed); D(2) dopamine receptor (Homo sapiens), P14416; DiscoveRx PathHunter D2 beta-arrestin, luminescence, 90 min; 100% = 57 uM dopamine signal; AID 624465, 2012; in the data active means activation above about 40%; inconclusive means between about 15% and that limit
# Target sequence (P14416 whole entry, looked up): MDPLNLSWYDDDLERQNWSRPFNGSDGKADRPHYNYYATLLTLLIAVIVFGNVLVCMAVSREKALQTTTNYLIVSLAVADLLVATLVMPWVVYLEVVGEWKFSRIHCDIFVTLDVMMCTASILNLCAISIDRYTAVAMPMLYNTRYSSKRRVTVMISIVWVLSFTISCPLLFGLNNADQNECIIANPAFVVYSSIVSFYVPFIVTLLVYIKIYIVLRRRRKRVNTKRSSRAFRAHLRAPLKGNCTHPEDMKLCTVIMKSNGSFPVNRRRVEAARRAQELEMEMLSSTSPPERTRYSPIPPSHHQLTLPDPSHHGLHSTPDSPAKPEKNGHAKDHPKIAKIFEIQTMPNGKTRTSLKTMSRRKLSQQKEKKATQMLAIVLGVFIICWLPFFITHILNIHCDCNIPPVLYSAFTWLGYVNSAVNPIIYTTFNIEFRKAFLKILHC
#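 DiscoveRx PathHunter D2 beta-arrestin cells (2,100/well) attached overnight, then compound-stimulated 90 min at 37 C in HBSS/10 mM HEPES/0.1% Tween-20 buffer; beta-galactosidase complementation read by luminescence after 1 h at ambient temperature. Dopamine 57 uM final (EC100) as control.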
# D2 ag-2 = HTS Assay for Allosteric Agonists of the Human D2 Dopamine Receptor: Primary Screen for Agonists; D(2) dopamine receptor (Homo sapiens), P14416; HEK293 T-REx D2 cells, calcium flux agonist mode; activation, % at 2 µM; 0.53% of 340,000 active;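 active means activation over 3 SD above normal in the single-dose calcium agonist read, cut at about 30% in these data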; further: 0% is about no effect
#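 Tetracycline-induced HEK293 Trex cells with D2 receptor force-coupled to calcium signaling, plated overnight at 30 C and loaded with no-wash calcium dye. Calcium flux read kinetically for 180 s after compound addition; responses flag agonists.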
# D2 PAM-1 = HTS Assay for Positive Allosteric Modulators of the Human D2 Dopamine Receptor: Primary Screen for Potentiators. potentiation, % at 10 µM. 0.34% of 340,000 active. AID 485347, 2010. HEK293 T-REx D2, calcium flux, EC20 dopamine potentiation;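 active means potentiation over 3 SD above the plate norm, cut at about 30% in these data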; further: 0% is about no effect
#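 Tetracycline-induced HEK293 T-REx cells force-coupled to calcium signalling expressed D2; compounds were pin-added after a 10 s baseline, read kinetically 180 s, then an EC20 dopamine challenge followed with a further 180 s calcium read.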
# D2 antagonist = HTS Assay for Allosteric Antagonists of the Human D2 Dopamine Receptor: Primary Screen for Antagonists | inhibition, % at 10 µM | 2% of 340,000 active | D(2) dopamine receptor (Homo sapiens), P14416 | HEK293 TREx D2 cells, calcium flux, dopamine EC80; in the data active means inhibition above about 30%; inactive means below that, where a call was filed; further: 0% is about no effect
#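 Read-out: kinetic calcium fluorescence (1 cycle/s) in inducible HEK293 T-REx D2 cells after an EC80 dopamine addition that followed 180 s compound preincubation. Loss of the dopamine response indicates antagonism.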
# D2 PAM-2 = Beta-Arrestin HTS for Positive Allosteric Modulators of the Human D2 Dopamine Receptor: Potentiators; D(2) dopamine receptor (Homo sapiens), P14416; DiscoveRx D2 beta-arrestin cells, luminescence, 90 min; 100% = 57 uM dopamine signal; potentiation, % (test concentration not listed); 0.23% of 360,000 active; AID 624464, 2012; in the data active means potentiation above about 50%; inconclusive means mostly about 30% to 49%
#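 PathHunter D2 cells, attached overnight at 37 deg C, received compound in DMSO plus dopamine at EC20 (50 nM final) for 90 min at 37 deg C. Beta-arrestin recruitment was read as luminescence after 1 h with detection reagent at ambient temperature.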
# Starred values were filed as active, the others as inactive; ? = inconclusive; . = no result shown. This is a sample that favours compounds with a hit; in the whole collection about 2.4% have one here.
SMILES,D2 ag-1,D2 ag-2,D2 PAM-1,D2 antagonist,D2 PAM-2
CCC1ON(C(C)C)C2c3nc4ccccc4n3CC12 (stereo not given),-1,0,7,32*,-5
CCc1ccccc1NC(=O)NC1CC2CCC(C1)N2Cc1ccco1 (stereo not given),-4,0,-25,32*,-33
COc1cc(C(=O)N(Cc2cccnc2)Cc2cc3cc4c(cc3[nH]c2=O)OCCO4)cc(OC)c1OC,-3,0,7,37*,5
CCCOc1ccc(N/C=C/C(=O)c2cc(OC)c(OC)c(OC)c2)cc1,1,-1,-9,1,83*
Cc1cccc(C)c1NC(=O)C(c1cccs1)N(Cc1ccco1)C(=O)Cn1nnc2ccccc21 (stereo not given),-11,0,35*,5,13
COc1ccc(CC2(CO)CCN(Cc3ccncc3)CC2)cc1,-5,2,-6,7,3
COC(=O)c1ccc(NC(=O)C2CC(=O)OC2c2ccccc2)cc1 (stereo not given),-5,0,-15,35*,-6
Cc1ccc(NC(=O)NCCOCCn2c(=O)oc3ccccc32)cc1F,.,-1,-6,.,.
N#CCCN1CCN(S(=O)(=O)c2cc(Cl)ccc2Cl)CC1,0,0,37*,4,0
COc1cc(C(=O)O/N=C2\C=CC(=O)C=C2C)cc(OC)c1OC,1,1,6,50*,0
CC1(C(=O)Nc2ncc(Cc3ccc(Br)cc3)s2)Cc2ccccc2C(=O)O1 (stereo not given),.,1,26,.,.
CCN(CC)C(=O)C1=C(C)N(CCC2=CCCCC2)C(=O)C(CC(=O)NCc2cccc3ccccc23)C1 (stereo not given),8,.,.,.,3
CCc1cccc(NC(=O)C2CCN(S(=O)(=O)c3ccc4c(c3)NC(=O)CO4)CC2)c1,5,0,-25,30*,-10
CCc1ccccc1NC1=NCC(=O)N1C1CCCC1,-7,0,9,2,3
NC1=NC2(CCN(Cc3ccccc3)CC2)n2c(nc3ccccc32)N1,-2,-1,-32,43*,-16
CCOc1ccc(NC(=O)Nc2cc(C(C)C)ccc2C)cc1,.,-1,-23,31*,.
COCCn1nnnc1SCC(=O)N1CCCCC1,-3,0,-7,34*,-6
O=C(c1cc(-c2ccccc2)on1)N1CCN(c2ccccc2)CC1,5,0,4,4,-7
COc1ccccc1CNC(=O)c1cc(S(=O)(=O)N2CCCC(C)C2)cn1C (stereo not given),.,.,0,.,.
CN(C)Cc1nc2c(c(=O)[nH]1)C1(CCCCC1)Cc1ccccc1-2,-3,1,-5,37*,-16
CC1=C(c2ccc(C(C)C)cc2)S(=O)(=O)NC1=NCc1ccc(Cl)cc1,.,1,-1,.,.
COc1ccc(CNC(=O)c2ccc3c(c2)CCN3S(=O)(=O)c2ccccc2)cc1,.,0,-1,.,.
CCS(=O)(=O)NC(C)C(c1cccs1)N1CCN(c2ccc(F)cc2)CC1 (stereo not given),-1,2,-4,40*,-2
CCCCN1C(=O)C(O)(CC(=O)c2ccccc2OC)c2ccccc21 (stereo not given),-3,0,-11,33*,-3
COc1ccc(Nc2nc3ccc(Cl)cc3n3nnnc23)cc1OC,.,1,-5,.,.
CCOc1ccc(N(CC(=O)NCCc2ccc(Cl)cc2)S(=O)(=O)c2c(C)[nH]c(=O)[nH]c2=O)cc1,1,-2,32*,2,-2
Cc1ccccc1CN1C(=O)c2ccccc2S(=O)c2ccc(C(=O)NC3CCC(C)CC3)cc21 (stereo not given),.,2,16,.,.
CCn1c(SC)nc2c([nH]c3ccccc32)c1=O,.,0,10,.,.

# Compound activity: PubChem, National Center for Advancing Translational Sciences (NCATS)
